Test results reported in PubChem BioAssay.
A number with no mark means an inactive call. The rule behind the calls is not given here.

These compounds were tested against Pantothenate synthetase (Mycobacterium tuberculosis (strain ATCC 25618 / H37Rv)) (UniProt P9WIL5) (assay: Recombinant Mtb pantothenate synthetase (PanC) inhibitors, coupled enzyme, confirmatory (AID 375;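 note: 0% = full reaction with vehicle and 100% = no enzyme background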)). Conditions: coupled enzyme assay; at 10 µM, stronger effect = higher value.
Pantothenate synthetase (Mycobacterium tuberculosis (strain ATCC 25618 / H37Rv)), sequence (P9WIL5 whole entry, looked up): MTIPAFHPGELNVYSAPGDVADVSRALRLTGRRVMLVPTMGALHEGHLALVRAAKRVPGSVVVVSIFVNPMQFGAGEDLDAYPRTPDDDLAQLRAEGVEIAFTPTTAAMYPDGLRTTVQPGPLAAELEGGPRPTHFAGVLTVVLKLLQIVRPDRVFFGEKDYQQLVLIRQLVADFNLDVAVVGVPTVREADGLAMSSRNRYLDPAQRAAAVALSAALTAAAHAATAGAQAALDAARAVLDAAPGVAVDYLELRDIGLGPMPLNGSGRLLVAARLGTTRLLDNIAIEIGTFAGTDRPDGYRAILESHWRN

First: O=C(O)CCc1ccc(-c2cccs2)n1CCC(=O)O
Second: C=CCn1c(Cc2cccs2)nnc1SCC(=O)Nc1ccc(OC)c(OC)c1
The inhibition of the first is higher: 1% for the first, 0% for the second.

Going from Cc1cc(C)nc(SCc2nnc(SCc3ccccc3Cl)o2)n1 to Cc1cc(=O)c2n(Cc3ccccc3Cl)nc[n+]2[nH]1, the inhibition rises from 0% to 5%.

Going from CS(=O)(=O)N1CCCC(C(=O)N2CCOCC2)C1 (configuration not stated) to CC(=O)N1CCN(c2ccc(NC(=O)c3ccc(C(C)(C)C)cc3)cc2)CC1, the inhibition falls from 6% to 0%.

Compared with COc1cccc(OC)c1C(=O)Nc1cccc(C(C)=O)c1, CCC(CC)C(=O)Nc1cccc(C(=O)NCc2ccco2)c1 is higher in inhibition: 2% for the first, 6% for the second.

Compared with CN(C)c1nc(SCCOC(=O)c2ccccc2)nc(N(C)C)n1, O=C(NCc1nc2ccccc2[nH]1)c1ccco1 is lower in inhibition: 6% for the first, 0% for the second.

First: Cc1c[nH]c2cccc(OCC(O)CNC(C)(C)C)c12 (configuration not stated)
Second: COCc1nnc(NC(=O)c2ccc(NC(C)=O)cc2)s1
The inhibition of the first is lower: 0% for the first, 2% for the second.

Going from COc1ccc2cnn(-c3ccccc3)c(=O)c2c1OC to COC(=O)c1cc(Br)c(=O)n(-c2ccc(OC)cc2)c1, the inhibition falls from 6% to 0%.

Cc1cc(C)c2[nH]c(=O)c(C(c3nnnn3Cc3ccc4c(c3)OCO4)N3CCC(C)CC3)cc2c1 (configuration not stated) and O=C(CN1C(=O)C2C3C=CC(C3)C2C1=O)NCc1ccc2c(c1)OCO2 (configuration not stated) are the same in inhibition: 0% for the first, 0% for the second.

Cc1nc(NC(=O)C23CCC(C)(C(=O)O2)C3(C)C)sc1C (configuration not stated) and Cc1onc(-c2c(Cl)cccc2Cl)c1C(=O)NCC1CCCO1 (configuration not stated) are the same in inhibition: 0% for the first, 0% for the second.

Compared with Cc1cc(C(=O)N2CCCc3ccccc32)no1, CC(=O)Nc1ccc(NC(=O)c2ccccc2N(C)S(C)(=O)=O)cc1 is lower in inhibition: 3% for the first, 2% for the second.

Compared with CC1CC(=O)c2cnc(NCC3CCCO3)nc2C1 (configuration not stated), COC(=O)CSc1nnc(-c2ccncc2)o1 is lower in inhibition: 3% for the first, 0% for the second.
